Only a sample is shown.
aSyn UTR act: Activators via SNCA 5'UTR binding, MLPCN. AID 1814, 2009. 300,000 compounds, 7.1% hits. alpha-synuclein 5'UTR reporter, activators screen. activity score, % (tested at 7.5 µM), hits read low; in the data active = activity score below about -60%
A number is an active result; 0 = inactive.

SMILES | aSyn UTR act
C/C(=N\Nc1nc2ccccc2s1)c1ccc2c(c1)OCO2 | -175.5
O=C(COc1ccccc1)Nc1ccc(Cl)cn1 | -114
Nc1ccc2nc3c(c(Cl)c2c1)CCCC3 | -88.4
Cc1ccc(N=C2NC(=O)/C(=C/c3cccn3C)S2)cc1 | -79.7
COC(=O)c1ccc(NC(=O)c2nc(S(=O)(=O)Cc3cccc(C)c3)ncc2Cl)cc1 | 0
O=C(NC1CCCCC1)c1cc2nc3c(c(C(F)(F)F)n2n1)CCCC3 | -136
Cc1cc(C(=O)Nc2sc(C)c(C)c2C#N)no1 | -170.4
O=C1C(C=NCc2cccnc2)=C(O)c2ccccc21 | -186
O=C(c1c(Cl)nc2sccn12)N(C(=O)c1c(Cl)nc2sccn12)c1ccc(Cl)cn1 | -196
c1ccc(Nc2nc(CSc3ncn[nH]3)cs2)cc1 | -135
CCCCN(C(=O)NC(=O)Nc1nc2ccc(OC)cc2s1)S(C)(=O)=O | -82.9
O=C(Nc1ccc(-c2nc3ccccc3s2)cc1)C1=COCCO1 | 0
COc1cc(CNCCc2ccc(S(N)(=O)=O)cc2)ccc1OCc1ccc(Cl)cc1 | -64.2
O=C1CSC2=NCN(c3ccc4c(c3)OCO4)CN12 | -147
O=C(CSCC(=O)N1CCOCC1)Nc1nc(-c2ccc3c(c2)OCO3)cs1 | -131
COCCNC(=S)N/N=C(\C)c1ccccc1O | -161
Clc1cc(Cl)c2nc(N3CCCCC3)sc2c1 | -151.9
O=C(CCS(=O)(=O)c1ccccc1)Nc1cccc(-c2nc3ccccc3s2)c1 | -135
CN(C)c1ccc(/C=C/c2ccc3ccccc3n2)cc1 | 0
O=C(Cn1nnc(-c2ccccc2Cl)n1)N1CCCCC1 | -98.1
COc1ccc(C2CC(c3ccc(Cl)cc3)=NN2C(C)=O)cc1 (stereo not drawn) | -116
Oc1ccc(/C=N/Nc2ccnc3cc(Cl)ccc23)cc1O | -78.5
COc1ccccc1NC(=O)c1nc(S(=O)(=O)Cc2ccccc2)ncc1Cl | 0
c1ccc(-n2ncc3c(N4CCCCC4)ncnc32)cc1 | 0
CC(C)COC(=S)Nc1ccccc1 | -83
SMILES | aSyn UTR act
Cc1ccc(CC(=O)c2ccc(Cl)cc2)cc1 | -83
COc1ccc(/C(C)=N/Nc2nncc3ccccc23)cc1 | -113
Cc1c(Cc2ccc3c(c2)OCO3)sc(NC(=O)c2ccc3ccccc3c2)c1C(N)=O | -80
O=C(NCc1ccco1)c1noc2c1CCCCC2 | -77
CCCn1c(CNc2ccc(Br)cc2)nc2ccccc21 | -119
Cc1cc(C)n2nc(C(=O)Nc3nccs3)nc2n1 | -112
O=C(Nc1ccc(F)cc1)NC1CCCCC1 | -111
COc1cccc(-c2cc(C(=O)NC3CCCCC3)no2)c1 | -202
CNc1ncc(C(=O)c2ccc(Cl)cc2)s1 | -124
NC(=O)Cn1nnc(-c2ccc(NC(=O)c3ccc(F)cc3)cc2)n1 | -73
Fc1ccc(-c2csc(N3CCOCC3)n2)cc1 | -129
c1ccc2oc(-c3ccn[nH]3)cc2c1 | -120
Cc1ccc(C(=O)Nc2sc(C)c(-c3ccccc3)c2C(N)=O)cc1[N+](=O)[O-] | -81.1
Cc1ccc(-c2nc3ccccc3c(=O)o2)cc1 | -84
COc1cc(O)c2c(=O)cc(-c3ccccc3)oc2c1 | -145
Cc1cc(OCC(=O)N2CCCC2)ccc1Cl | -91
O=C(Nc1ccc2c(c1)oc1ccccc12)c1ccc(Br)o1 | -210
O=C(CS(=O)(=O)c1c[nH]c2ccccc12)Nc1ccc2c(c1)OCCO2 | -84.7
Oc1c(Br)cc(Br)cc1C=Nc1ccc2c(c1)OCO2 | -65.9
Cc1ccccc1NC(=O)c1ccc2ccccc2c1 | -150
COc1cc2c(cc1OC)C(C)N(C(=O)c1cc(Cl)nc(Cl)c1)CC2 (stereo not drawn) | -105
C=CCn1c(C)cc(-c2csc(NC(=O)C3=COCCO3)n2)c1C | -89.4
CC(=O)N1CCN(c2ccc(NC(=O)c3ccc(C(C)(C)C)cc3)cc2)CC1 | -96
COc1cc(C(=O)Nc2ccc3c(c2)CCN3C(C)=O)cc(OC)c1OC | 0
CC(=O)N(/N=C1\Sc2ccccc2C1=O)c1ccccc1C | -170
SMILES | aSyn UTR act
O=C(Nc1ccc(N2CCCC2)cc1)c1cccc(Cl)c1 | -137
COc1cccc(CNC(=O)CN2C(=O)CSc3ccc(S(=O)(=O)N4CCCCC4)cc32)c1 | -160
Cc1ccc(C(=O)/C=C/Nc2ccc3c(c2)OCO3)cc1 | -182
O=[N+]([O-])c1ccc(-c2nc(C(Cl)Cl)c3ccccc3n2)cc1 | 0
COc1cccc(C(=O)Nc2nc3c(s2)CN(C)CC3)c1 | -85
Oc1c(Br)cc(Br)cc1/C=N/Nc1ccc(Cl)nn1 | 0
O=[N+]([O-])c1ccc(N=Nc2c(O)[nH]c3ccc(F)cc23)cc1 | -82
CCCCNC(=O)c1cc(-c2ccc(OC)cc2)on1 | -144
CCCNC(=O)CCn1nc(-c2ccc(Cl)cc2)c2ccccc2c1=O | 0
O=C(Nc1ccc(F)cc1F)c1ccc2nc(N3CCOCC3)sc2c1 | -62
O=C(Nc1ccc2c(c1)OCO2)N1CCCc2ccccc21 | -103
O=C(Nc1cccnc1Cl)c1ccc(Cl)cc1 | -148
CCCN1CCN(CCCNC(=O)c2ccc3nc(N4CCC(C)CC4)sc3c2)CC1 | -168.6
O=C(NC1CCCCC1)c1ccc(S(=O)(=O)c2ccccc2Cl)c([N+](=O)[O-])c1 | -94.9
Cc1cc(C(=O)NNC(=O)c2ccc(Cl)cc2Cl)c(C)o1 | -76
Cc1c(/C=N/Nc2ccc(C(=O)O)cc2)c2ccccc2n1C | -119
O=C(/C=C/c1ccc(N2CCCCC2)c([N+](=O)[O-])c1)c1ccc(O)cc1 | -464
Cc1c(C(=O)Nc2cccc([N+](=O)[O-])c2)csc1-c1ccccc1 | -130
O=C(NNC(=S)Nc1ccccc1Cl)c1ccccc1 | -98
Brc1ccc(C2C3=C(Nc4ncnn42)c2ccccc2OC3c2ccncc2)cc1 (stereo not drawn) | 0
Cc1cc(C)n(CCC(=O)N/N=C/c2c(O)ccc3ccccc23)n1 | 0
c1ccc(Nc2nc3ccccc3o2)cc1 | -189
Fc1ccc(Cn2cccc2C2=NC(c3ccccc3)CO2)cc1 (stereo not drawn) | -88
CCn1cc(NC(=O)CCl)c(C)n1 | -104
Fc1cccc(/C=N/Nc2ccc(Cl)nn2)c1 | -116
SMILES | aSyn UTR act
CN(C)c1ccc(C2NC(=O)c3ccccc3N2)cc1 (stereo not drawn) | -130.6
CC1=C[C@@H](C)[C@@H](c2ccc(C(F)(F)F)cc2)OC1=O | -63
Nc1c(C(=O)N2CCOCC2)sc2nc3c(cc12)CCCC3 | 0
CCN(CC)S(=O)(=O)c1cccc(C(=O)Nc2cccc(C)c2)c1 | -124.1
CCOC(=O)c1[nH]c(C)c(C(=O)Nc2ccc(C)c(Cl)c2)c1C | -91.7
Cc1ccc(NC(=O)C(C)SCc2ccccc2)cc1 (stereo not drawn) | -87
CN(C)c1ccc(/C=N/Nc2nc3ccccc3o2)cc1 | 0
Cc1ccccc1Nc1nc(N)nc(CSc2ccc(F)cc2)n1 | -125.1
COc1ccc(C(=O)NC(=S)NCC2CCCO2)cc1 (stereo not drawn) | -71.4
CCN(CC)S(=O)(=O)c1cccc(C(=O)NCCc2ccccc2)c1 | -159.0
C=CCn1c(O)c(N=NC(=S)Nc2ccc(OC)cc2)c2ccccc21 | 0
Cc1ccc(O)c(/C=N/NC(=O)Cc2ccc(Cl)cc2)c1 | 0
O=C(Nc1ccccc1)Nc1ccc(Br)c(Cl)c1 | -126
CS(=O)(=O)Nc1ccccc1C(=O)N1CCN(c2ccccc2)CC1 | -73
C/C(=N/N=C(\C)c1ccccc1O)c1ccccc1O | -115
CC(C)(C)c1ccc(-c2nc(C#N)c(NCc3ccncc3)o2)cc1 | -107
COc1ccc(C2=NOC(COc3ccc4c(C)cc(=O)oc4c3)C2)c(OC)c1 (stereo not drawn) | 0
Cc1nonc1OCCCNc1ccc([N+](=O)[O-])cc1Cl | -84

High-throughput results deposited in PubChem BioAssay by Broad Institute.
